Compound activity: PubChem BioAssay, National Center for Advancing Translational Sciences (NCATS)
GLP1R cytotox = cytotoxicity counter-screen for GLP-1 receptor inverse agonists. HEK293 cAMP-luciferase reporter cells, luminescence, 24 h. Potency, µM (titrated, usually from 38.3 µM), hits mostly inhibitors. actives 0.13% (n = 410,000);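 note: loss of luciferase light is scored as toxicity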
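MLSMR compounds, 24 hr on cells at 37 deg C/5% CO2; luminescence after luciferase reagent (12 min RT). Inhibition counted as the undesired cytotoxic outcome.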
GLP1R inv ag = acts as inverse agonist at human GLP-1 receptor. actives 1.6% (n = 410,000). P43220. Potency, µM (series often up to 38.3 µM), most hits filed as inhibitors. AID 624417. HEK293 GLP-1R CRE-luciferase, luminescence, 24 h; GLP-1R form is constitutively active; note: nearly all actives have a fitted effect of over 55% in size
Target sequence (P43220 whole entry, looked up): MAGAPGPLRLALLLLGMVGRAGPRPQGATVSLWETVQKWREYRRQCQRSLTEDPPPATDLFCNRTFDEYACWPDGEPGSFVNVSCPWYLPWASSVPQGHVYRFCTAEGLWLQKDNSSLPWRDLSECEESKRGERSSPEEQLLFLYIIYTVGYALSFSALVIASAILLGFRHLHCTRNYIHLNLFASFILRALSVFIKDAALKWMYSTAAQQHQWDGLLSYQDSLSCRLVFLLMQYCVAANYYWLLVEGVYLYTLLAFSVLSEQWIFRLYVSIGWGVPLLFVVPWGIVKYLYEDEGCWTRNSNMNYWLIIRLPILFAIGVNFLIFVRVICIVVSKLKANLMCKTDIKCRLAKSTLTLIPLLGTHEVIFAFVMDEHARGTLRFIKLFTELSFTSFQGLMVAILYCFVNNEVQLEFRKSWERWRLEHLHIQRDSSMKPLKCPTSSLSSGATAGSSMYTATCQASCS
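Seeding at 200 cells/uL, 12 h culture, 24 hr compound treatment, then luciferase reagent and a luminescence read; cells are HEK293 stably expressing a constitutively active GLP-1R plus cAMP-responsive luciferase.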
GLP-1R agonist = agonists of human GLP-1 receptor; P43220; HEK293 GLP-1R CRE-luciferase, luminescence, 4-6 h; cells express a hypersensitive GLP-1R form; Potency, µM (top dose mostly 45.6 µM), usual class: activators; actives 0.007% (n = 380,000)
D3 antag = antagonists of human D3 dopamine receptor; P35462; D3R cells, DiscoveRx beta-arrestin luminescence, antagonist mode; active compounds read low; max response, negative = inhibition, %; actives 2.5% (n = 360,000); AID 652054; in the data active = max response below about -50%; inconclusive = no clear call, values can overlap the other calls
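Cells expressing the human receptor were seeded at 1500 cells/well, incubated overnight at 37 degrees C in 5% CO2, then exposed to library compounds with dopamine controls for 90 minutes at 37 degrees C before luminescent detection.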
DRD3 agonist = agonists of human D3 dopamine receptor. P35462. max activation, %. D3R DiscoveRx beta-arrestin cells, luminescence, 90 min. actives 0.58% (n = 410,000); in the data active = max activation above about 30%
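Agonist mode: compounds and dopamine controls were applied to plated cells for 90 min at 37 degrees C after an overnight attachment at 1500 cells/well. Luminescent read-out followed 30 - 60 minutes at room temperature with DiscoveRx detection reagent.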
ClpP mod = qHTS Assay for Activators of ClpP | actives 1.9% (n = 340,000) | purified B. subtilis ClpP, FRET peptide cleavage, 20 min | Potency, µM (series often up to 57.5 µM) | ATP-dependent Clp protease proteolytic subunit (Bacillus subtilis (strain 168)), P80244; active = well fitted falling curve with a large enough effect; inconclusive = small, poorly fitted or top-dose-only effect; inactive = no such curve, though single readings can be large or run the other way; note: the source files actives as falling curves though it sought activators and does not explain the sign; nearly all actives have a fitted effect of over 65% in size
Target sequence (P80244 whole entry, looked up): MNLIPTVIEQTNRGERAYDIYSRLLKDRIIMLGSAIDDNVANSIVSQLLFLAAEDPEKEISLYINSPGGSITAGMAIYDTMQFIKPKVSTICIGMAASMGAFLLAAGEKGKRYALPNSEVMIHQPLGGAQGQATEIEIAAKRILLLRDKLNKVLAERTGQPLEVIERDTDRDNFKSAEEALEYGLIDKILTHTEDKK
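Buffer: 100 mM Tris/HCl pH8, 100 mM KCl, 0.05% low protease BSA, 2.5% glycerol, 0.01% Tween-20. ClpP 10 microg/mL final; 20 min RT; delta FRET normalized to ADEP and DMSO controls.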
Large screens that a line does not name were inactive. Most compounds without a hit are left out; they make up all but 5.7% or so of the library. Unless noted, calls come from the whole dose curve; as a rule, active = well fitted curve in the direction sought with a large enough effect; inconclusive = small, poorly fitted or top-dose-only effect, or another doubt; inactive = no such curve, though single readings can be large; an effect the other way counts as inactive or inconclusive.

Cc1ccc(NC(=O)c2c(C)nn(-c3ccccc3)c2-n2cccc2)c(Cl)c1	none (no result: GLP-1R agonist, D3 antag)
CC1=C(C(=O)N(C(C)C)C(C)C)CC(CC(=O)NCCCCc2ccccc2)C(=O)N1Cc1ccc(F)cc1 (stereo not drawn)	GLP1R inv ag inconclusive
Cc1cccc2c(=O)n(C(=O)c3ccccc3)c(N)nc12	none
CCCCn1cnc2cc(NC(=O)c3cc(OC)c(OC)c(OC)c3)ccc21	none (no result: GLP-1R agonist, D3 antag)
CCOC(=O)C1=C(C)Nc2sc(C(=O)c3ccc(F)cc3)c(N)c2C1c1ccc(C(=O)OC)cc1 (stereo not drawn)	GLP1R inv ag inconclusive
O=C(CSc1nnc(-c2cccs2)n1CC1CCCO1)N1CCCC1 (stereo not drawn)	none
COc1ccccc1N(Cc1cc2cccc(C)c2[nH]c1=O)C(=O)c1cccc(Cl)c1	ClpP mod 25µM (no result: GLP-1R agonist, D3 antag)
Cc1nn2c(C)c(C(=O)NC(C)(C)C)cnc2c1-c1ccc(F)cc1	none (no result: GLP-1R agonist, D3 antag)
O=C(Cc1ccc(S(=O)(=O)N2CCCCC2)cc1)NCc1ccc(Cl)cc1	GLP1R inv ag 7.08µM
CCN1CCN(S(=O)(=O)c2ccc(Oc3ccccc3OC)cc2)CC1	ClpP mod 20µM
COc1ccc2ccccc2c1CN1CCN(C)CC1	D3 antag -81.7
O=C(Nc1cnn(Cc2ccc(F)cc2)c1)C(c1ccccc1)c1ccccc1	GLP1R inv ag 4.5µM
O=c1cc(-c2ccccc2)nc(SCc2nc(-c3cccc(C(F)(F)F)c3)no2)[nH]1	none (no result: GLP-1R agonist, D3 antag)
Cc1ccc(S(=O)(=O)Nc2ccccc2CNc2ncc(Br)cc2Br)cc1	GLP1R inv ag 10µM
CC(C(=O)NCc1ccccc1)n1c(-c2ccc3c(c2)CCO3)nc2ccccc21 (stereo not drawn)	none (no result: GLP-1R agonist)
Clc1ccc(OCCOCCN2CCc3ccccc3C2)c(Cl)c1	GLP1R cytotox inconclusive, GLP1R inv ag 11µM, D3 antag -74
CC(C)(C)NC(=O)CN(Cc1cccs1)C(=O)C1COc2ccccc2O1 (stereo not drawn)	GLP1R inv ag inconclusive
COc1cccc(-c2noc(CCC(=O)N3CCN(c4cc(C)ccc4C)CC3)n2)c1	GLP1R inv ag inconclusive
COc1ccccc1NC(=S)NNC(=O)c1cc(C)n(C)n1	D3 antag -50
CCOc1cc2c(C#N)c(N3CCCCC3)nc(N)c2c(N)n1	ClpP mod 25.1µM
Nc1nnc(SC2CC(=O)N(c3ccccc3)C2=O)s1 (stereo not drawn)	D3 antag -54.8
CCCCC(=O)Oc1ccccc1C1SCc2cc(C)c(C)cc2CS1	none
COc1ccc(-c2noc(CCCC(=O)N3CCN(c4cc(C)ccc4C)CC3)n2)cc1	none
S=C(NCc1ccco1)Nc1ccc(Cl)c(Cl)c1	GLP1R inv ag 10µM
O=C1c2ccccc2-c2cc([N+](=O)[O-])c([N+](=O)[O-])cc21	none (no result: GLP1R cytotox, GLP1R inv ag, GLP-1R agonist, D3 antag, DRD3 agonist)
COc1cc(C2CC(=O)N(c3ccc(C)c(Cl)c3)C3=C2C(=O)OC3)cc(OC)c1OC (stereo not drawn)	none (no result: GLP-1R agonist, D3 antag)
O=C(c1ccc(Cn2c(=O)[nH]c3ccccc3c2=O)cc1)N1CCN(c2ccc(Cl)cc2)CC1	GLP1R inv ag 11µM
CCc1ccc(OC2(C)CCN(Cc3ccc4c(c3)OCCO4)C2)cc1 (stereo not drawn)	none
COc1cc(OC)c(OC)cc1/C=C/c1nc2cc3ccccc3cc2c(=O)n1-c1ccc(F)cc1F	none (no result: GLP-1R agonist, D3 antag)
Cc1cc(C)c2nc(N3CCC(C(=O)NCCCN4CCCCC4)CC3)sc2c1	GLP1R cytotox inconclusive, GLP1R inv ag 3.16µM
O=C(CCCCn1c(=O)c2ccccc2n(Cc2cccc(Cl)c2)c1=O)NCc1ccc2c(c1)OCO2	none (no result: D3 antag)
Clc1ccc(-c2cc(CN3CCCCC3)no2)cc1Cl	GLP1R inv ag 10µM (no result: ClpP mod)
CCCNC(=O)C1CCN(c2nc(C)cc(C)n2)CC1	ClpP mod 16µM
O=C1c2cccc(NCCCNCCO)c2C(=O)c2cccc(NCCCNCCO)c21	GLP1R cytotox 7.9µM, GLP1R inv ag inconclusive, D3 antag inconclusive
COc1ccc(NC(=O)CN2CCC(n3c(C)nc4cc(F)ccc43)CC2)c(OC)c1	DRD3 agonist 131.8
Fc1ccc(C(c2nnc(-c3ccccc3)o2)N2CCN(c3ccccc3)CC2)c(Cl)c1 (stereo not drawn)	GLP1R inv ag inconclusive (no result: GLP-1R agonist, D3 antag)
CN1CCc2c(sc3nc(SCC(N)=O)n(-c4ccccc4)c(=O)c23)C1	ClpP mod 28µM
O=C(NCCN1CCC(n2c(=O)[nH]c3ccccc32)CC1)c1ccncc1	D3 antag -107
CC(=O)OC(COc1ccccc1)Cn1cnc2ccccc21 (stereo not drawn)	none
CCc1ccc(OC(C)C(=O)Nc2c(C(=O)c3ccccc3)oc3ccccc23)cc1 (stereo not drawn)	none (no result: D3 antag)
Oc1c(Cl)cc(Cl)cc1C=Nc1ccc2c(c1)OCCO2	D3 antag -52
COc1cc(-c2nc3ccccn3c2NCC2CCCO2)ccc1O (stereo not drawn)	ClpP mod 25µM
COc1ccc(Nc2nc3ccc(C)cc3nc2-n2nc(C)cc2C)cc1Cl	none (no result: GLP-1R agonist, D3 antag)
Cc1cccc(OCC(=O)OCc2cc(=O)n3nc(-c4cccs4)sc3n2)c1	none (no result: GLP-1R agonist, D3 antag)
COC(=O)CSc1nc(Cc2ccccc2)nc2ccccc12	none
O=C(NCc1ccccc1)c1c2c(nc3ccccc13)C(=O)N(C1CCCCC1)C2	none (no result: GLP-1R agonist, D3 antag)
Cc1ccccc1-c1nnc(SCCOc2ccc3c(C)cc(=O)oc3c2)o1	ClpP mod 25µM
O=C(CN1CCC(C(=O)c2ccc(F)cc2)CC1)Nc1ccccc1Cl	GLP1R inv ag inconclusive, D3 antag -56.9 (no result: ClpP mod)
CC(=C\c1ccccc1)/C=C1/SC(=S)N(CC(=O)O)C1=O	none (no result: GLP1R cytotox, GLP1R inv ag, GLP-1R agonist, D3 antag, ClpP mod)
C[N+](C)(C)CCNC(=O)c1ccccc1	none
O=C1c2ccccc2NC(c2cccnc2)N1c1ccccc1F (stereo not drawn)	ClpP mod 11.2µM
COc1ccc(C(=O)Nn2c(SCc3cccc([N+](=O)[O-])c3)nc3ccccc3c2=O)cc1	GLP1R inv ag 5.6µM
